Laboratory results as given in PubChem BioAssay AID492964 (The Scripps Research Institute Molecular Screening Center, 2010).
The campaign covered roughly 1,800 compounds. About 880 (49%) were called active. No stated cut-off is given here; in the data, active means inhibition above about 55%; inactive means the rest. The set was probably picked from earlier hits. A selection follows.

biological target: Orexin/Hypocretin receptor type 1 (Homo sapiens) (UniProt O43613); test: OX1R (HCRTR1) antagonists, confirmation, cell-based, HTRF (AID 492964); conditions: OX1R-expressing cells, HTRF antagonist assay; at 6.6 µM; hits give high values;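 further: CHO cells expressing OX1R stimulated with orexin A at about EC80; 0% = agonist challenge alone and 100% = reference antagonist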
Sequence (O43613 whole entry, looked up): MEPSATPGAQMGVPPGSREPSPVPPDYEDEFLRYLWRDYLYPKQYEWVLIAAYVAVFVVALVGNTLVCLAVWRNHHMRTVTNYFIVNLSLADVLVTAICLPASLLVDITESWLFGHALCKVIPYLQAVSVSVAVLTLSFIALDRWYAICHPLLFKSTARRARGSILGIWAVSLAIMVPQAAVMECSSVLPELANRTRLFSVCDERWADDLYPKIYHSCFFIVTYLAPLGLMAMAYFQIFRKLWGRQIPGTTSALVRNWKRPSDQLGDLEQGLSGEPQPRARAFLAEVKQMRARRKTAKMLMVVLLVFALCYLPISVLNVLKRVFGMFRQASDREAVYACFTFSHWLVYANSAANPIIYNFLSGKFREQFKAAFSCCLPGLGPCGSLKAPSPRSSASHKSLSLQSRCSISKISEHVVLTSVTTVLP

Question: How did the inhibition turn out when `CCOc1ccc(/C=C/C(=O)OCC(=O)c2ccccc2OC)cc1OC` was run?
Answer: 58.8% (active)

Question: `NS(=O)(=O)c1ccc(CCNC(=O)c2ccc([N+](=O)[O-])cc2[N+](=O)[O-])cc1` was tested. Which inhibition did it give?
Answer: 84.6% (active)

Question: With `COC(=O)c1sccc1NC(=O)CSc1ccccc1NS(=O)(=O)c1cc(Cl)ccc1Cl` as the molecule, how does the inhibition read?
Answer: 67.1% (active)

Question: With `CCOc1ccc(CCNC(=O)C(CC)n2nc(C)n3c(cc4sccc43)c2=O)cc1OCC` (stereo not drawn) as the molecule, how does the inhibition read?
Answer: 81.6% (active)

Question: How did the inhibition turn out when `COC(=O)CNC(=O)c1ccc2c(c1)S(=O)(=O)c1ccccc1C2=O` was run?
Answer: 63% (active)

Question: Which inhibition does the source give for `Cc1cc(C)cc(NC(=O)C2CCCN2S(=O)(=O)c2cccc3cccnc23)c1` (stereo not drawn) here?
Answer: 88.2% (active)

Question: With `Cc1cccc(NC(=O)Nc2cccc(Oc3c(F)c(F)c(F)c(F)c3F)c2)c1` as the molecule, how does the inhibition read?
Answer: 35.4% (inactive)

Question: With `COc1ccc2oc(=O)c(C(=O)NCc3ccccn3)cc2c1` as the molecule, how does the inhibition read?
Answer: 35.8% (inactive)

Question: `c1ccc(-c2nc(NCc3ccco3)c3ccccc3n2)cc1` was tested. Which inhibition did it give?
Answer: 64% (active)

Question: Which inhibition does the source give for `N#C/C(=C1\CCCN1)c1nc(-c2ccccc2)cs1` here?
Answer: 94% (active)

Question: With `COc1ccc(S(=O)(=O)NC(C)c2ccccc2)cc1C(=O)N1CCCCC1` (stereo not drawn) as the molecule, how does the inhibition read?
Answer: 72.9% (active)

Question: How did the inhibition turn out when `O=C(CN1C(=O)c2cccc3cccc(c23)C1=O)N1CCCCC1` was run?
Answer: 33.8% (inactive)

Question: `CC(=O)N/N=C/c1cc2c(cc1[N+](=O)[O-])OCO2` was tested. Which inhibition did it give?
Answer: 34.2% (inactive)

Question: How did the inhibition turn out when `N#Cc1nc(-c2cccc3ccccc23)oc1N` was run?
Answer: 60.8% (active)

Question: For `CCn1c(SCC(=O)c2ccc3ccccc3c2)nnc1-c1cccs1`, which inhibition is on record?
Answer: 81.2% (active)

Question: With `COc1cc(OC)c(NC(=O)c2ccc(Br)o2)cc1Cl` as the molecule, how does the inhibition read?
Answer: 66.4% (active)

Question: For `COc1ccc(N(C)C(=O)CCS(=O)(=O)c2cccc3nsnc23)cc1`, which inhibition is on record?
Answer: 38.3% (inactive)

Question: `Cn1c(N)c(C(=O)COC(=O)c2ccc3ccccc3c2)c(=O)n(C)c1=O` was tested. Which inhibition did it give?
Answer: 63.3% (active)

Question: For `CSCCC(NC(=O)c1cc([N+](=O)[O-])cc([N+](=O)[O-])c1)c1nc2ccccc2[nH]1` (stereo not drawn), which inhibition is on record?
Answer: 46.4% (inactive)

Question: For `N#CC(=C1SC=CS1)c1nc(-c2ccccc2)cs1`, which inhibition is on record?
Answer: 92.5% (active)

Question: Which inhibition does the source give for `COCCCNC(=S)NC(=O)c1ccc([N+](=O)[O-])cc1` here?
Answer: 50.2% (inactive)

Question: With `O=C(c1ccncc1)c1ccc([N+](=O)[O-])cc1` as the molecule, how does the inhibition read?
Answer: 53.2% (inactive)

Question: How did the inhibition turn out when `CCn1c(C)nc2c1C(=O)c1ccccc1C2=O` was run?
Answer: 69.9% (active)

Question: With `Nc1ccc2nc3c(=O)[nH]c(=S)[nH]c3nc2c1` as the molecule, how does the inhibition read?
Answer: 47.3% (inactive)

Question: `CC(=O)Nc1ccc(Nc2c([N+](=O)[O-])cc(S(C)(=O)=O)cc2[N+](=O)[O-])cc1` was tested. Which inhibition did it give?
Answer: 46.9% (inactive)

Question: With `Cn1cnnc1Sc1ccc(S(C)(=O)=O)cc1[N+](=O)[O-]` as the molecule, how does the inhibition read?
Answer: 42.5% (inactive)

Question: How did the inhibition turn out when `O=C(Nc1cccc2cccnc12)c1cccc(N2C(=O)CCC2=O)c1` was run?
Answer: 86.1% (active)

Question: Which inhibition does the source give for `Nc1[nH][nH]c(=O)c1N=Nc1ccc2c(c1)OCO2` here?
Answer: 34.5% (inactive)
